Results: PubChem BioAssay AID1159580 (chemical genetic matrix, 2015)
In all, about 5,500 compounds went through this assay and about 2,000 (36%) were called active. Roughly 18% stayed inconclusive and do not appear here. No stated cut-off is given here; in the data, active means normalized growth mostly below about 0.91 (no sharp cut-off); inconclusive means no clear call, values can overlap the other calls; inactive means mostly above about 0.92. Some of the results follow.

Experiment: chemical genetic growth profiling, strain panel (AID 1159580);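 further: tested at 20 µM; growth read once vehicle control cultures reached saturation at 30 °C; 1 = growth at the plate median or of vehicle wells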
Conditions: S. cerevisiae deletion strains, growth OD

Measured: normalized growth

O=c1c(O)c(-c2ccc(O)cc2)oc2ccccc12
active: locus YAL021C, strain ccr4, stronger effect = lower value 0.576 | locus YAL026C, strain drs2, stronger effect = lower value 0.707 | locus YAL030W, strain snc1, stronger effect = lower value 0.809 | locus YBL061C, strain skt5, stronger effect = lower value 0.714 | locus YBR009C, strain hhf1, stronger effect = lower value 0.7 | locus YBR023C, strain chs3, stronger effect = lower value 0.643 | locus YBR231C, strain swc5, stronger effect = lower value 0.794 | locus YBR279W, strain paf1, stronger effect = lower value 0.749 | locus YCL011C, strain gbp2, stronger effect = lower value 0.762 | locus YCL016C, strain dcc1, stronger effect = lower value 0.849 | locus YCL061C, strain MRC1, stronger effect = lower value 0.904 | locus YCL069W, strain vba3, stronger effect = lower value 0.816 | locus YDR069C, strain doa4, stronger effect = lower value 0.56 | locus YDR137W, strain rgp1, stronger effect = lower value 0.397 | locus YDR159W, strain sac3, stronger effect = lower value 0.792 | locus YDR195W, strain ref2 1.34 [resistant] | locus YDR297W, strain sur2, stronger effect = lower value 0.82 | locus YDR334W, strain swr1, stronger effect = lower value 0.831 | locus YDR335W, strain msn5, stronger effect = lower value 0.789 | locus YDR392W, strain spt3, stronger effect = lower value 0.284 | locus YEL003W, strain gim4, stronger effect = lower value 0.79 | locus YEL037C, strain rad23, stronger effect = lower value 0.853 | locus YEL061C, strain CIN8 (second series), stronger effect = lower value 0.885 | locus YER015W, strain faa2, stronger effect = lower value 0.615 | locus YER016W, strain bim1, stronger effect = lower value 0.863 | locus YER111C, strain swi4, stronger effect = lower value 0.745 | locus YER155C, strain BEM2 (second series), stronger effect = lower value 0.489 | locus YFR010W, strain ubp6, stronger effect = lower value 0.84 | locus YGL173C, strain kem1, stronger effect = lower value 0.499 | locus YGL240W, strain doc1, stronger effect = lower value 0.855 | locus YGL253W, strain hxk2, stronger effect = lower value 0.63 | locus YHR013C, strain ard1, stronger effect = lower value 0.506 | locus YHR027C, strain rpn1, stronger effect = lower value 0.546 | locus YHR030C, strain SLT2, stronger effect = lower value 0.847 | locus YHR142W, strain chs7, stronger effect = lower value 0.495 | locus YJL095W, strain BCK1 (second series), stronger effect = lower value 0.731 | locus YJL095W, strain BCK1, stronger effect = lower value 0.833 | locus YJL129C, strain trk1, stronger effect = lower value 0.717 | locus YJL164C, strain tpk1, stronger effect = lower value 0.564 | locus YJL166W, strain qcr8, stronger effect = lower value 0.538 | locus YJL187C, strain SWE1, stronger effect = lower value 0.725 | locus YKL160W, strain elf1, stronger effect = lower value 0.713 | locus YLL001W, strain dnm1, stronger effect = lower value 0.777 | locus YLL026W, stronger effect = lower value 0.809 | locus YLL041C, strain sdh2, stronger effect = lower value 0.91 | locus YLR027C, strain aat2, stronger effect = lower value 0.695 | locus YLR113W, strain HOG1, stronger effect = lower value 0.719 | locus YLR221C, strain rsa3, stronger effect = lower value 0.697 | locus YLR258W, strain gsy2, stronger effect = lower value 0.766 | locus YLR262C, strain YPT6 (second series), stronger effect = lower value 0.369 | locus YLR320W, strain mms22, stronger effect = lower value 0.426 | locus YLR342W, strain FKS1, stronger effect = lower value 0.757 | locus YLR370C, strain arc18, stronger effect = lower value 0.781 | locus YLR384C, strain iki3, stronger effect = lower value 0.905 | locus YML120C, strain ndi1, stronger effect = lower value 0.669 | locus YMR058W, strain fet3, stronger effect = lower value 0.179 | locus YMR205C, strain PFK2, stronger effect = lower value 0.56 | locus YMR231W, strain pep5, stronger effect = lower value 0.545 | locus YNL071W, strain lat1, stronger effect = lower value 0.471 | locus YNL209W, strain ssb2, stronger effect = lower value 0.458 | locus YNL248C, strain rpa49, stronger effect = lower value 0.837 | locus YOR001W, strain rrp6, stronger effect = lower value 0.695 | locus YOR070C, strain gyp1, stronger effect = lower value 0.666 | locus YOR080W, strain dia2, stronger effect = lower value 0.861 | locus YOR083W, strain WHI5, stronger effect = lower value 0.664 | locus YOR106W, strain vam3, stronger effect = lower value 0.319 | locus YOR231W, strain MKK1, stronger effect = lower value 0.847 | locus YOR265W, strain rbl2, stronger effect = lower value 0.816 | locus YOR270C, strain vph1, stronger effect = lower value 0.328 | locus YOR290C, strain snf2, stronger effect = lower value 0.641 | locus YPL051W, strain arl3, stronger effect = lower value 0.441 | locus YPL078C, strain atp4, stronger effect = lower value 0.651 | locus YPL106C, strain sse1, stronger effect = lower value 0.843 | locus YPL240C, strain hsp82, stronger effect = lower value 0.869 | locus YPL256C, strain CLN2, stronger effect = lower value 0.816
inactive: locus YBR171W, strain sec66, stronger effect = lower value 0.903 | locus YCR088W, strain abp1, stronger effect = lower value 0.962 | locus YDL005C, strain med2, stronger effect = lower value 0.965 | locus YDL040C, strain nat1, stronger effect = lower value 0.934 | locus YDR001C, strain nth1, stronger effect = lower value 0.936 | locus YGL167C, strain pmr1, stronger effect = lower value 0.921 | locus YGL227W, strain vid30, stronger effect = lower value 0.962 | locus YHR079C, strain IRE1, stronger effect = lower value 0.855 | locus YJL092W, strain hpr5, stronger effect = lower value 0.922 | locus YJL115W, strain asf1, stronger effect = lower value 0.971 | locus YJL154C, strain vps35, stronger effect = lower value 0.931 | locus YJR066W, strain TOR1, stronger effect = lower value 0.842 | locus YKR026C, strain gcn3, stronger effect = lower value 0.945 | locus YKR091W, strain srl3, stronger effect = lower value 0.937 | locus YLR357W, strain rsc2, stronger effect = lower value 0.9 | locus YMR125W, strain sto1, stronger effect = lower value 0.972 | locus YMR129W, stronger effect = lower value 0.932 | locus YNL183C, strain NPR1, stronger effect = lower value 0.838 | locus YNL322C, strain KRE1 (second series), stronger effect = lower value 0.909 | locus YNR049C, strain mso1, stronger effect = lower value 0.919
